Screens from PubChem.
EPAC2 agonist = qHTS for Agonist of cAMP-regulated guanine nucleotide exchange factor 4 (EPAC2): primary screen | Rap guanine nucleotide exchange factor 4 (Homo sapiens), Q8WZA2 | EPAC2 activation, biochemical qHTS; response scale: 100% = 6.5 mM cAMP response | Potency, µM (top dose mostly 154 µM), for inactives: top-dose activation, usual class: activators | 0.079% of 360,000 active | AID 720711, 2013; also: potency is read from the fitted curve at half-maximal effect; nearly all actives have a fitted effect of over 50% in size
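Fluorescence exchange assay: 100 nM EPAC2 with 250 nM RAP1B-BODIPY-GDP and 50 uM GDP; compounds tested as a concentration-titration series (qHTS). Loss of Rap1-bound BODIPY-GDP fluorescence read at 480/540 nm; data normalized to 6.5 mM cAMP.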
EPAC1 ag = qHTS for Agonist of cAMP-regulated guanine nucleotide exchange factor 3 (EPAC1): primary screen | Rap guanine nucleotide exchange factor 3 (Homo sapiens), O95398 | EPAC1 agonist qHTS, biochemical assay; response scale: 100% = response to 6.5 mM cAMP | Potency, µM (titrated, usually from 154 µM), for the others: at the top dose activation, actives largely listed as activators | 0.073% of 360,000 active; also: potency is read from the fitted curve at half-maximal effect; nearly all actives have a fitted effect of over 60% in size
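Read-out is the fluorescence drop as BODIPY-GDP leaves Rap1B (480 nm excitation, 540 nm emission), recorded every 5 minutes over 30 minutes. Reactions held 100 nM EPAC1, 250 nM Rap1B–BODIPY-GDP and 50 uM GDP, with 6.5 mM cAMP setting full activation.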
EPAC1 antagonist = qHTS for Antagonist of cAMP-regulated guanine nucleotide exchange factor 3 (EPAC1): primary screen; Rap guanine nucleotide exchange factor 3 (Homo sapiens), O95398; EPAC1 GEF assay, Rap1b-BODIPY-GDP exchange fluorescence; Potency, µM (series often up to 115 µM), for inactives: at the top dose activity change, negative = inhibition, usual class: inhibitors; 0.14% of 360,000 active;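 also: potency is read from the fitted curve at half-maximal effect; plate controls were vehicle for no effect and positive control for full effect; nearly all actives have a fitted effect of over 50% in size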
KCNH2 3.1 inh = qHTS for Inhibitors of KCHN2 3.1: Mutant qHTS | U2OS KCNH2 3.1, thallium flux FluxOr; hits give low values | 0.95% of 340,000 active | activity change, % (tested at about 1.8 µM);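 active = maximum activity change below -70%; inconclusive = maximum activity change from -70% to -50%; inactive = maximum activity change above -50%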;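 also: thallium influx rate constant from kinetic fluorescence after stimulation buffer; % is scaled to controls: 0 for no effect and ±100 for the full control effect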
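Thallium flux via FluxOr fluorescence (Red40 quencher, 45 min loading) in U2OS cells virally expressing the KCNH2 3.1 isoform (1.77 x 10^8 /mL virus, overnight at 37 C). Rate constants from 2-min kinetic reads post-stimulation, normalised to positive and negative controls.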
hERG WT inh = qHTS for Inhibitors of KCHN2 3.1: Wildtype qHTS; U2OS, BacMam KCNH2, thallium flux FluxOr; hits give low values; activity change, % at 1.84 µM; Voltage-gated inwardly rectifying potassium channel KCNH2 (Homo sapiens), Q12809; 0.37% of 340,000 active;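 active = maximum activity change below -70%; inconclusive = maximum activity change between -70% and -50%; inactive = maximum activity change above -50%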; also: % is scaled to controls: 0 for no effect and ±100 for the full control effect
Target sequence (Q12809 whole entry, looked up): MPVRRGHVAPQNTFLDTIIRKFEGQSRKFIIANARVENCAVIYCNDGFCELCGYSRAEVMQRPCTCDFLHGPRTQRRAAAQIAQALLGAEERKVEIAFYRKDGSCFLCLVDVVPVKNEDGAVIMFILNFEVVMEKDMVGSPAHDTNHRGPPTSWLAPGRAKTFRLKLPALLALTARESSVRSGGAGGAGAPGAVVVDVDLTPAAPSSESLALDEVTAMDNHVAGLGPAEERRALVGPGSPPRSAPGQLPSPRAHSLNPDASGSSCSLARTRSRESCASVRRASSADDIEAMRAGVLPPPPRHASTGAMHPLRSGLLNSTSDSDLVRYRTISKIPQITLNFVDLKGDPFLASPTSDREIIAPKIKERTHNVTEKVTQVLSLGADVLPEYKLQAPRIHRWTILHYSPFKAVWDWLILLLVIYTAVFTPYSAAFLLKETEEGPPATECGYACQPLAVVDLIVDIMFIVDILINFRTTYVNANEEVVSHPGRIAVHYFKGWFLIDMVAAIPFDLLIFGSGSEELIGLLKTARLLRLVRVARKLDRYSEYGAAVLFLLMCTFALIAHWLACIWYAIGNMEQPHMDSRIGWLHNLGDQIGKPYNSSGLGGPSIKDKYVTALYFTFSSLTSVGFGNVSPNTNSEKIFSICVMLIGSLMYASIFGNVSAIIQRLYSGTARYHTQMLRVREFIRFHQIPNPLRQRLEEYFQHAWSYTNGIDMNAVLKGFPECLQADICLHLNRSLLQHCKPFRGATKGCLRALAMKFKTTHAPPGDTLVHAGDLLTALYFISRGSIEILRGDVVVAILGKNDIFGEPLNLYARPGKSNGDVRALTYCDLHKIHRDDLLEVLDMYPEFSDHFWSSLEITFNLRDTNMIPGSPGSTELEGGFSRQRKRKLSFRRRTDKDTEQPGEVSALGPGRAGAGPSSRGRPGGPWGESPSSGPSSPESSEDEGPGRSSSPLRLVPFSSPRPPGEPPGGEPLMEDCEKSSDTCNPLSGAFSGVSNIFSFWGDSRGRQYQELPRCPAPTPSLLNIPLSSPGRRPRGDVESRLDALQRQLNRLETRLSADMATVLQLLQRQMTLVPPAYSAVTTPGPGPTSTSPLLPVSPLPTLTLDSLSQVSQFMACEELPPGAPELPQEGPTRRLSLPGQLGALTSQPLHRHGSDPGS
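U2OS cells transduced with wild-type KCNH2 virus are loaded with FluxOr dye for 45 min, and thallium flux is measured in kinetic reads before and after stimulation buffer. Rate constants are normalized to DMSO controls.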
EPAC2 antag = qHTS for Antagonist of cAMP-regulated guanine nucleotide exchange factor 2 (EPAC2): primary screen | Rap guanine nucleotide exchange factor 4 (Homo sapiens), Q8WZA2 | EPAC2 GEF exchange of Rap1B-BODIPY-GDP, fluorescence | Potency, µM (highest dose often 114 µM), for the others: at the top dose activity, negative = inhibition, hits mostly inhibitors | 0.18% of 360,000 active; also: potency is read from the fitted curve at half-maximal effect; % is scaled to controls: 0 for no effect and ±100 for the full control effect; nearly all actives have a fitted effect of over 45% in size
* hit, by the source's call; ? = inconclusive; nt = no result shown; [ ] = remark or other dose. This is a sample that favours compounds with a hit; in the whole collection about 1.4% have one here. Unless noted, calls follow the shape of the dose curve; as a rule, active = well fitted curve in the direction sought with a large enough effect; inconclusive = small, poorly fitted or top-dose-only effect, or another doubt; inactive = no such curve, though single readings can be large; an effect the other way counts as inactive or inconclusive.

SMILES	EPAC2 agonist	EPAC1 ag	EPAC1 antagonist	KCNH2 3.1 inh	hERG WT inh	EPAC2 antag
CS(=O)(=O)N1CCC(C(=O)Nc2ccc(Cl)cc2Cl)CC1	7%	12%	2%	-71*	-17	-5%
O=S(=O)(O)c1cc(Cl)cc(N=Nc2ccc(O)cc2O)c1O	12%	1%	-31%	10	2	?
COc1ccc([C@H]2CC(=O)C=C(c3cccc(C(F)(F)F)c3)C2)cc1	5%	9%	-6%	-75*	20	-18%
COc1ccc(CCNC(=O)C2CC3Cn4c(nc5cc(Cl)c(Cl)cc54)C3N2C)cc1 (stereo not given)	0%	-16%	-15%	-13	-252*	2%
CCc1nn2c(=O)cc(CSCC(=O)Nc3ccccc3F)nc2s1	5%	-2%	18%	-9	-28	3%
OC(c1ccc(F)cc1)c1nc(-c2cc3ccccc3o2)cs1 (stereo not given)	25%	4%	-22%	nt	nt	-17%
COc1ccc2c3c(n(C(=O)OC(C)(C)C)c2c1)C1CC=C(COC(C)=O)CN1CC3 (stereo not given)	16%	6%	-2%	nt	nt	-2%
CCN1CCN(c2ccc(S(=O)(=O)N3CCCCC3)cc2NC(=O)/C=C/c2ccc(F)cc2)CC1	6%	2%	5%	-13	12	2%
COc1ccc(N2C(=O)c3ccccc3NC2c2ccc(OC)c(CSc3ccccn3)c2)cc1 (stereo not given)	-4%	-1%	4%	-7	-1	-4%
COc1ccccc1CNS(=O)(=O)c1ccc2c(c1)NC(=O)C(C)S2 (stereo not given)	1%	-7%	-23%	-13	-11	-2%
CCCCNc1c(-c2ccc(-c3ccc(C(C)=O)cc3)c(OC)c2)nc2cc(C)ccn12	-2%	-19%	-1%	-71*	-15	6%
Cc1ccc(S(=O)(=O)Nc2ccc3c(c2)nc(CCN2CCOCC2)n3C)cc1	-4%	8%	-15%	6	-3	-7%
Cc1ccc(CN2C(=O)CSCC2(C)C(=O)Nc2c(C)cccc2C)cc1 (stereo not given)	4%	2%	-2%	nt	nt	7%
Cc1ccccc1-c1csc(N)n1	6%	2%	-19%	3	-1	1%
Cc1cc(N2CCOCC2)nc2ccc(NC(=S)N3CCN(c4ccccc4)CC3)cc12	-3%	-3%	-28%	17	0	4%
CO/N=C/c1ccc(N2CCN(C(=O)c3cccc(C(F)(F)F)c3)CC2)c([N+](=O)[O-])c1	-5%	14%	-16%	-37	-243*	-1%
COc1cccc(CC2(CO)CCCN(Cc3cc(F)ccc3-n3cccn3)C2)c1 (stereo not given)	17%	0%	1%	-105*	?	-7%
Nc1ccn([C@@H]2O[C@H](CNCc3cnc(N4CCOCC4)s3)[C@@H](O)[C@H]2O)c(=O)n1	3%	-10%	14%	5	-6	1%
OC(COc1ccc(Cl)cc1)CN1CCC(Cc2ccccc2)CC1 (stereo not given)	-15%	-6%	11%	-125*	-93*	-2%
Cc1ccc(-n2c(SCC(=O)Nc3ccc4c(c3)OCO4)nnc2-c2cccs2)cc1	-3%	-2%	-5%	?	-154*	7%
Cc1ccc(Cl)c(OCCCN(C)Cc2ccccc2)c1	5%	4%	4%	-10	-70*	-7%
CCCCn1c(N)c(N(CC(C)C)C(=O)C2CCN(S(=O)(=O)c3ccccc3)CC2)c(=O)[nH]c1=O	1%	-2%	-1%	7	-14	26%
COc1ccc(OC)c(S(=O)(=O)NC2CC(=O)N(c3cccc(F)c3)C2)c1 (stereo not given)	4%	-1%	1%	-36	0	11%
O=c1[nH]c(CN2CCN(C/C=C/c3ccccc3)CC2)nc2cc(Cl)ccc12	-4%	-4%	-1%	-99*	-110*	-2%
CS(=O)(=O)N1CCC(C(=O)Nc2ccc(Br)cc2F)CC1	9%	-4%	3%	-92*	3	-1%
SMILES	EPAC2 agonist	EPAC1 ag	EPAC1 antagonist	KCNH2 3.1 inh	hERG WT inh	EPAC2 antag
Cc1ccc(N(CC(O)CN2CCCCC2)S(=O)(=O)c2ccccc2)cc1 (stereo not given)	3%	10%	-25%	?	25	23%
CC(C)(c1cc(Br)c(O)c(Br)c1)c1cc(Br)c(O)c(Br)c1	15%	-13%	?	7	2	?
COc1ccc(-c2[nH]ncc2CNCCn2cccn2)c(F)c1	1%	-5%	2%	-138*	1	9%
Cc1ccc(S(=O)(=O)N2CCOCC2)cc1NC(=O)COC(=O)Cc1cccs1	1%	5%	-8%	8	-2	-7%
CCOc1cc(S(=O)(=O)N2CC=C(c3ccc(F)cc3)CC2)c(OCC)cc1-n1cnnn1	13%	12%	-6%	-82*	-102*	0%
COc1ccc(OCC(=O)Nc2ccc3c(c2)nc(CCN2CCC(C)CC2)n3C)cc1	-1%	3%	19%	-31	1	2%
O=C(NN1C(=O)C2C3C=CC(C4CC34)C2C1=O)c1ccc(Cl)c(Cl)c1 (stereo not given)	-10%	3%	0%	12	15	-2%
COc1ccc(CCNCC(=O)Nc2ccc(C)c(Br)c2)cc1OC	2%	-7%	-1%	-72*	13	13%
O=C(CN1CCN(S(=O)(=O)c2ccc(Br)cc2)CC1)Nc1ccc(F)cc1F	20%	17%	-11%	-92*	8	-3%
Cc1cc(NC(=O)CCCN2C(=O)c3cccnc3C2=O)ccc1Br	-1%	6%	1%	-72*	-14	1%
COc1cc2c(c(OC)c1OC)C(c1ccc3c(c1)OCO3)CC(=O)O2 (stereo not given)	12%	4%	-1%	21	36	40µM*
